{
  "source": "PubChem BioAssay AID720550",
  "about": "(National Center for Advancing Translational Sciences (NCATS), 2013)",
  "note": "Inconclusive results are not listed. Where a call stands in place of a potency, no number is given. Active and inactive are the calls of the source. Calls follow the shape of the dose curve; as a rule, active = well fitted curve in the direction sought with a large enough effect; inconclusive = small, poorly fitted or top-dose-only effect, or another doubt; inactive = no such curve, though single readings can be large or run the other way.",
  "data": [
    {"assay": "qHTS for Inhibitors of Bloom's syndrome helicase (BLM): Thiazole Orange DNA Binding Counterscreen for SAR.", "conditions": "fluorescence; Potency: Thiazole orange DNA displacement; series mostly up to 57.1 µM", "text": "Human RecQ DNA helicases participate in maintenance of genome stability and DNA repair. While other types of helicases have been explored as targets for drug development, members of the RecQ family have remained less well characterized. Mutations of the Bloom helicase gene have been associated with the rare human genetic disease called Bloom syndrome. […] Moreover, identified inhibitors can be used in cells and animal models to examine the consequences of inhibition on the survival of cancer cells where it has been shown that BLM plays an important role.\nA fluorescence-based, biochemical assay in 1536 well format was developed to evaluate inhibition of BLM DNA unwinding activity. This assay was used to screen the MLPCN library. The resulting compounds were subjected to orthogonal and secondary biochemical assays to triage the initial hits, to classify compounds based on mode of action and to derive structure activity relationships (SARs) of candidate effectors. The Thiazole Orange (ThO) DNA binding (TO-binding) is used to eliminate inhibitors that operate via nonspecific DNA binding. This displacement assay is miniaturized for a 1536-well format and utilizes a ThO dye bound to unlabeled DNA. Inactivation or no significant activity is the desired outcome for this assay.\nNIH Chemical Genomics Center [NCGC]\nNIH Molecular Libraries Probe Centers Network [MLPCN]\nAssay Submitter (PI): Opher Gileadi, Structural Genomics Consortium, University of Oxford, UK\nCompounds were added to a 4 uL mixture of 50 nM DNA and 100 nM ThO via pintool transfer. The fluorescence signal (excitation 480 nm, emission 530 nm) was measured after 15 min incubation at room temperature using the ViewLux CCD imager.", "values": [
      {"compound": "N#Cc1ccc(NC(=O)Nc2nnc(-c3ccncc3)s2)c(Cl)c1", "Potency": "inactive"},
      {"compound": "O=C(Nc1ccc(Br)c(Br)c1)Nc1cccc(-c2ccncc2)n1", "Potency": "inactive"},
      {"compound": "Cc1ccc(-c2nnc(NC(=O)Nc3ccc4ccccc4c3)s2)cc1", "Potency": "inactive"},
      {"compound": "Cc1cnccc1-c1nnc(NC(=O)Nc2ccc(F)c(C(F)(F)F)c2)s1", "Potency": "inactive"},
      {"compound": "O=C(Nc1ccc(Cl)c(Cl)c1)Nc1nnc(Br)s1", "Potency": "inactive"},
      {"compound": "Cc1cc(C)c(-c2nnc(NC(=O)Nc3ccc4ccccc4c3)s2)c(C)c1", "Potency": "inactive"},
      {"compound": "Cc1cc(NC(=O)Nc2nnc(-c3cccnc3)s2)ccc1F", "Potency": "inactive"},
      {"compound": "N#Cc1cc(NC(=O)Nc2nnc(-c3ccncc3)s2)ccc1Br", "Potency": "inactive"},
      {"compound": "O=c1c(Nc2ccc(Br)c(Br)c2)c(Nc2nnc(-c3ccncc3)s2)c1=O", "Potency": "10.2 µM (active)"},
      {"compound": "O=S(=O)(Cc1ccc(Cl)c(Cl)c1)Nc1nnc(-c2ccncc2)s1", "Potency": "inactive"},
      {"compound": "N/C(=N\\c1nnc(-c2ccncc2)s1)Nc1ccc(F)c(C(F)(F)F)c1", "Potency": "inactive"},
      {"compound": "O=C(Nc1ccc(F)c(C(F)(F)F)c1)Nc1cccc(-c2ccncc2)n1", "Potency": "inactive"},
      {"compound": "O=C(Cc1ccc2ccccc2c1)Nc1nnc(-c2ccncc2)s1", "Potency": "inactive"},
      {"compound": "O=C(Nc1ccc(-c2nc3ccccc3[nH]2)cc1)Nc1ccc2c(c1)OCCO2", "Potency": "inactive"},
      {"compound": "O=C(Nc1ccc2ccccc2c1)Nc1nnc(-c2ccncc2)s1", "Potency": "inactive"},
      {"compound": "Cc1cc(NC(=O)Nc2cccc(-c3ccncc3)n2)ccc1F", "Potency": "inactive"},
      {"compound": "O=C(Nc1ccc2c(c1)OCO2)Nc1nnc(-c2ccncc2)s1", "Potency": "inactive"},
      {"compound": "CN(C(=O)Nc1ccc2ccccc2c1)c1nnc(-c2ccncc2)s1", "Potency": "inactive"},
      {"compound": "S=C(Nc1ccc(Cl)c(Cl)c1)Nc1nnc(-c2ccncc2)o1", "Potency": "inactive"},
      {"compound": "O=C(Nc1ccc(Cl)c(Cl)c1)Nc1nnc(-c2cccnc2)s1", "Potency": "inactive"},
      {"compound": "O=C(Nc1ccc(Cl)c([N+](=O)[O-])c1)Nc1cccc(-c2ccncc2)n1", "Potency": "inactive"},
      {"compound": "O=c1c(Nc2ccc(Cl)c(Cl)c2)c(Nc2nnc(-c3ccncc3)s2)c1=O", "Potency": "4.57 µM (active)"},
      {"compound": "Cc1cc(NC(=O)Nc2nnc(-c3cccnc3)s2)ccc1Br", "Potency": "inactive"},
      {"compound": "O=C(Nc1cccc(C(=O)O)c1)Nc1nnc(-c2ccncc2)s1", "Potency": "inactive"},
      {"compound": "CC(C)(C)c1ccc(-c2nnc(NC(=O)Nc3ccc4ccccc4c3)s2)cc1", "Potency": "inactive"},
      {"compound": "O=C(Nc1nnc(-c2ccncc2)s1)NC12CC3CC(CC(C3)C1)C2", "Potency": "inactive"},
      {"compound": "Cc1cc(NC(=O)Nc2nnc(C3CCCCC3)s2)ccc1Br", "Potency": "inactive"},
      {"compound": "O=C(Nc1ccc2ccccc2c1)Nc1nnc(-c2ccc(F)cc2)s1", "Potency": "inactive"},
      {"compound": "O=C(Nc1ccc(F)c(F)c1)Nc1nnc(-c2ccncc2)s1", "Potency": "inactive"},
      {"compound": "Cc1cc(NC(=O)Nc2cccc(-c3ccncc3)n2)ccc1Br", "Potency": "inactive"},
      {"compound": "O=C(Nc1cc(C(F)(F)F)cc(C(F)(F)F)c1)Nc1nnc(-c2ccncc2)s1", "Potency": "inactive"},
      {"compound": "O=C(Nc1ccc2ccccc2c1)Nc1nnc(-c2ccncc2)o1", "Potency": "inactive"},
      {"compound": "N#Cc1cc(NC(=O)Nc2nnc(-c3ccncc3)s2)ccc1-c1cn[nH]c1", "Potency": "inactive"},
      {"compound": "O=C(Nc1ccc2ccccc2c1)Nc1nnc(-c2ccccn2)s1", "Potency": "inactive"},
      {"compound": "CCOc1ccc(NC(=O)Nc2ccc(-c3nc4ccccc4[nH]3)cc2)cc1", "Potency": "inactive"},
      {"compound": "O=C(Nc1ccc(-c2cn[nH]c2)c(C(F)(F)F)c1)Nc1nnc(-c2ccncc2)s1", "Potency": "inactive"},
      {"compound": "O=C(Nc1ccc(F)c(C(F)(F)F)c1)Nc1nnc(-c2ccncc2)s1", "Potency": "inactive"},
      {"compound": "N#Cc1cc(NC(=O)Nc2nnc(-c3ccncc3)s2)ccc1F", "Potency": "inactive"},
      {"compound": "O=C(Nc1ccc(F)nc1)Nc1nnc(-c2ccncc2)s1", "Potency": "inactive"},
      {"compound": "O=C(NCc1ccccc1)Nc1nnc(-c2ccncc2)s1", "Potency": "inactive"}
    ]}
  ]
}
